High-throughput results (PubChem)
In the library only some 2.4% were active in any assay of this set; here they are far more common.
AmpC nodet inh: inhibitors of E. coli AmpC beta-lactamase without detergent. P00811. hit rate 1.8% among 71,000. AmpC nitrocefin hydrolysis, absorbance 480 nm, no detergent. Potency, µM (titrated, usually from 28.7 µM), for inactives: at the top dose activity change, negative = inhibition; note: % of control where 0% means no effect
Target sequence (P00811 whole entry, looked up): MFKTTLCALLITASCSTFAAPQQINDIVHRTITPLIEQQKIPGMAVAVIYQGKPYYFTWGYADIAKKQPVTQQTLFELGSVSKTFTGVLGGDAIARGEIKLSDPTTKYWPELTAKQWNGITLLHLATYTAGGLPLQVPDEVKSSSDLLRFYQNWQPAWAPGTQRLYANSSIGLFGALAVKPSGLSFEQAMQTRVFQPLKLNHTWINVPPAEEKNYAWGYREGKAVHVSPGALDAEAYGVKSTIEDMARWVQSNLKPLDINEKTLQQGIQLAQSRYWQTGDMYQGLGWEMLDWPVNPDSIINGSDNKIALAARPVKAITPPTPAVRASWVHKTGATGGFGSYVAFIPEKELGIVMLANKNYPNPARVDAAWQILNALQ
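Enzyme, pH 7.0 phosphate. Compound titrations were pre-incubated with AmpC for 15 min at room temperature before nitrocefin (stock 800 uM) addition; product formation was recorded at 480 nm every 20 s for 4 min.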
SmPrx2 inh: blocks S. mansoni peroxiredoxin 2 enzymatic activity; hit rate 0.07% among 65,000; S. mansoni Prx2 activity coupled to TGR/GSH (TGR is thioredoxin glutathione reductase), NADPH fluorescence loss, qHTS; Potency, µM; AID 448
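Prx2 inhibition was measured as reduced NADPH consumption when electrons flowed from NADPH through TGR and glutathione to Prx2 and H2O2. Plates were read kinetically over 8 min; enzyme reagents were held at 4 deg C during dispensing.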
AmpC inh det: AmpC beta-lactamase inhibition, detergent assay | P00811 | purified AmpC, nitrocefin hydrolysis with detergent | Potency, µM (doses to about 28.7 µM), without a hit: at the top dose activity change, negative = inhibition | hit rate 0.09% among 71,000; active = well fitted curve in the direction sought with a large enough effect; inconclusive = small, poorly fitted or top-dose-only effect; note: % is set by controls: 0 for no effect and ±100 for the full control effect
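E. coli AmpC (5.3 nM) in 20 mM phosphate pH 7.0 with 0.01% Triton X-100, preincubated 15 min RT with compound; nitrocefin (2 uL of 800 uM stock) hydrolysis followed by 480 nm absorbance every 20 s over 4 min.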
Anthrax LT inh: anthrax lethal toxin internalization inhibition; hit rate 0.67% among 70,000; AID 912; Potency, µM (series often up to 40 µM), without a hit: at the top dose activity change, negative = inhibition, hits mostly inhibitors; Cells, anthrax lethal toxin internalization, FRET ratio (460/530); note: % is set by controls: 0 for no effect and ±100 for the full control effect; nearly all actives have a fitted effect of over 50% in size
* = called active by the depositor; i = inactive; u = inconclusive; x = no result given; ! = not confirmed by another sample; [ ] = remark or other dose. Unless noted, calls come from the whole dose curve. Potency is the fitted concentration of half-maximal effect.

SMILES	AmpC nodet inh	SmPrx2 inh	AmpC inh det	Anthrax LT inh
Cn1c(Cn2c(=O)sc3ccccc32)nnc1SCc1ccccn1	11%	>57	1%	-2%
COC(=O)c1cc(=O)[nH]c(=O)[nH]1	2%[5.75 µM]	>57	-4%[5.75 µM]	-8%[8 µM]
CCCCOC(=O)C1C2C=CC3(CN(CCc4ccccc4)C(=O)C13)O2 (stereo not given)	4µM*[single pt active]	>57	12%	15%
Cn1c(C(=O)N2CCCC2)cc2c(=O)n(C)c3ccccc3c21	11%	>57	12%	2%
CCN(CC)CCCN(C(=O)c1cccs1)c1nc(-c2ccc(OC)cc2)cs1	103%	>57	-7%	10µM*
COc1cc(SC)ccc1C(=O)Nc1ccc2c(c1)OCCO2	29%	>57	5%	10µM*
Cc1cc(C)c(NC(=O)C[C@H](CC(=O)O)c2cccc3ccccc23)c(C(=O)N2CCC3(CCCC3)CC2)c1	74%	>57	-1%	8%
CN1C[C@@H](CNC(=O)OCc2ccccc2)C[C@H]2c3cccc4c3c(cn4C)C[C@@H]21	73%	>57	-1%	u
Cc1cc(Cl)ccc1OCC(=O)Nc1ccccc1N1CCOCC1	8%	>57	-3%	16µM*
Cc1cc(Nc2cccc(F)c2)nc(-c2ccccc2O)n1	-18%	>57	12%	u
COc1ccc(C2CC(c3ccc(F)cc3)Nc3nc(N)nn32)cc1 (stereo not given)	4µM*[single pt active]	>57	14%	u
Cc1ccc(-c2nnn(CC(=O)Nc3ccc(S(=O)(=O)N4CCC(C)CC4)cc3)n2)cc1	13µM*	>57	6%	-25%
Cc1nc(NC(=O)c2ccccc2)sc1-c1csc(NCc2ccco2)n1	13µM*	>57	14%	u
COc1ccccc1N1CCN(C(=O)c2sc3nc(-c4ccc(F)cc4)cn3c2C)CC1	126%	>57	13%	16µM*
N#CC1=C2SCN(Cc3ccco3)CN2C(=O)CC1c1c(F)cccc1Cl (stereo not given)	4µM*[single pt active]	>57	10%	-11%
CCOC(=O)CCS(=O)(=O)c1nc(-c2ccccc2)cc(C(F)(F)F)n1	16%	>57	1%	u
N#C/C(=C\Nc1ccccn1)C(=O)c1ccco1	2%[5.75 µM]	>57	-2%[5.75 µM]	-4%[8 µM]
CC(C)(C)NC(=O)C(Cc1ccccc1)NS(=O)(=O)c1ccc2c(c1)CCC(=O)N2 (stereo not given)	-6%	>57	14%	6%
CCc1ccc(CCC(=O)O)nc1	2%[5.75 µM]	>57	-2%[5.75 µM]	-3%[8 µM]
CCOC(=O)N1CCC(NC(=O)Cn2nc(Cc3ccncc3)c3ccccc3c2=O)CC1	4µM*[single pt active]	>57	14%	-10%
O=c1cc(-c2ccc(O)c(O)c2)oc2cc(O)cc(O)c12	0.5µM*!	>26	-1%	u
CN[C@]1(C)[C@@H]2CC[C@@H](C2)C1(C)C	3%	>57	-1%	1%
Cc1ccc(-c2cc(C(=O)Nc3cc(C)on3)c3ccccc3n2)c(C)c1	4µM*[single pt active]	>57	11%	u
CC(=O)N1CCN(c2ccc(NCc3ccc(C)s3)cc2)CC1	4µM*[single pt active]	>57	14%	-7%
O=C(O)c1ccc(C(=O)O)c(C(=O)O)c1.[NH-][C@@H]1CCCC[C@@H]1[NH-].[Pt]	5%[5.75 µM]	i	-2%[5.75 µM]	-7%[8 µM]
SMILES	AmpC nodet inh	SmPrx2 inh	AmpC inh det	Anthrax LT inh
CCc1ccc(C2CC(=O)N3CN(c4ccccc4)CSC3=C2C#N)cc1 (stereo not given)	20µM*[single pt active]	>57	7%	-13%
Cc1ccc(C(=O)CC(C(=O)O)n2cccn2)cc1 (stereo not given)	-6%	>57	0%	8%
COc1ccc(C2CC(=O)N3CN(c4ccc(C)c(Cl)c4)CSC3=C2C#N)cc1 (stereo not given)	2.5µM*[single pt active]	x	7%	-16%
O=C(CSc1nnc(Cc2cc(=O)[nH]c(=O)[nH]2)n1-c1ccccc1)N1CCCC1	-17%	>57	-1%	8%
CCN(C(=O)c1cnc(N2CCN(c3ncccn3)CC2)c2ccccc12)c1cccc(Cl)c1	95%	>57	-4%	16µM*
Cc1nc2ccccc2c2oc(C(=O)Nc3ccc4c(c3)OCCO4)cc12	-1%	>57	1%	0.79µM*
Cc1occc1C(=O)n1nnc2ccccc21	10µM*	>57	10µM*	-21%
